Screening data deposited in PubChem by National Center for Advancing Translational Sciences (NCATS).
ELG1 genotoxic – qHTS screen for small molecules that induce genotoxicity in human embryonic kidney (HEK293T) cells expressing luciferase-tagged ELG1; HEK293T ELG1-luciferase reporter, luminescence, 16 h; Potency, µM (highest dose often 46 µM), hits mostly activators; hit rate 1.3% among 330,000; AID 504466, 2011; note: nearly all actives have a fitted effect of over 60% in size
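Step 1: seed 2,000 HEK293T ELG1-luciferase cells per well. Step 2: add compound or DMSO, incubate 16 hr at 37 °C. Step 3: ONE-Glo, 30 min at room temperature, read luminescence.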
NPC1 prom act – qHTS Assay for NPC1 Promoter Activators | Huh7 NPC1 promoter luciferase reporter, 24 h | Potency, µM (highest dose often 9.22 µM), usual class: activators | hit rate 2.4% among 320,000 | AID 485313, 2010; note: nearly all actives have a fitted effect of over 60% in size
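NPC1 promoter–luciferase Huh7 cells; 24 h compound; luminescence.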
Rab9 prom act – qHTS Assay for Rab9 Promoter Activators | Huh7 Rab9 promoter-luciferase reporter, luminescence, 24 h | Potency, µM (highest dose often 9.22 µM), usual class: activators | hit rate 2.8% among 320,000; note: nearly all actives have a fitted effect of over 60% in size
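Quantitative HTS format; Huh7 Rab9-luciferase reporter cells (1500/well) receive compound 2 h post-plating, incubate 24 h at 37 °C, then get luciferase reagent for 10 min before luminescence reading.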
FLuc counter – qHTS profiling assay for firefly luciferase inhibitor/activator using purifed enzyme and Km concentrations of substrates (counterscreen for miR-21 project) | purified FLuc, Km substrates, luminescence inhibition | Luciferin 4-monooxygenase (Photinus pyralis), P08659 | Potency, µM (highest dose often 57.5 µM), most hits filed as inhibitors | hit rate 6.9% among 360,000; note: nearly all actives have a fitted effect of over 55% in size
Target sequence (P08659 whole entry, looked up): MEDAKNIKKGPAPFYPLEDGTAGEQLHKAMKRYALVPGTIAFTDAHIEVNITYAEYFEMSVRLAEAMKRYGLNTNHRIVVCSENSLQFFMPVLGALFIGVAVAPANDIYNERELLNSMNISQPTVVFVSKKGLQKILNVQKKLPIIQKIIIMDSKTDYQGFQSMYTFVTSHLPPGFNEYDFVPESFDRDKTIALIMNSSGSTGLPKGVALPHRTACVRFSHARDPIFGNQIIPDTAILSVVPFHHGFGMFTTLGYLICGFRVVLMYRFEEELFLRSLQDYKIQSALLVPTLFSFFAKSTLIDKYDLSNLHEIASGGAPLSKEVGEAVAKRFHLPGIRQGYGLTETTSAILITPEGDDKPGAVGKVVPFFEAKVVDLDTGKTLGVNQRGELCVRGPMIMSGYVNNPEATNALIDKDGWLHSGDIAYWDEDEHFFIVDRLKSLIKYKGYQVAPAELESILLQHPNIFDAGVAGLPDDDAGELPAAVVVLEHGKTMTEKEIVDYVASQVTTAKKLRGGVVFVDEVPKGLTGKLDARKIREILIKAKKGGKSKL
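Purified P. pyralis luciferase (10nM final) with 10uM D-luciferin and 10uM ATP (Km levels) in 50mM Tris acetate pH 7.5, 10mM Mg acetate, 0.01% Tween-20, 0.05% BSA; qHTS 6-point titration, ~60 µM downward; luminescence read.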
SMN2 splice enh – qHTS Assay for Enhancers of SMN2 Splice Variant Expression; HEK293 SMN2-luciferase splicing reporter, luminescence, 30-36 h; Potency, µM (titrated, usually from 46.1 µM), usual class: activators; hit rate 2.8% among 210,000; note: nearly all actives have a fitted effect of over 55% in size
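HEK293 cells carry an SMN2 […]–luciferase reporter in which exon 7 inclusion puts luciferase in frame. Cells were plated 10-12 h before compound addition, then incubated 30-36 h at 37C. ONE-Glo luminescence was read; sodium butyrate at 4.5 mM final served as control.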
ELG1 DNA repair – qHTS screen for small molecules that inhibit ELG1-dependent DNA repair in human embryonic kidney (HEK293T) cells expressing luciferase-tagged ELG1. HEK293T ELG1-luciferase reporter, luminescence, 16 h; DNA damage induced by 5-fluorouridine. Potency, µM (series often up to 46.1 µM), hits mostly inhibitors. hit rate 2.3% among 330,000. AID 504467, 2011; note: nearly all actives have a fitted effect of over 55% in size
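Step one: seed 2,000 cells per well. Step two: pin-transfer compound or DMSO alongside 5-fluorouridine. Step three: incubate 16 hr, 37 °C, 5% CO2. Step four: add ONE-Glo, wait 30 min, read luminescence.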
Of the large screens only hits and unclear results are named; the others gave an inactive call. In the library only some 9.4% were active in any assay of this set; here they are far more common. Calls come from the whole dose curve; as a rule, active = well fitted curve in the direction sought with a large enough effect; inconclusive = small, poorly fitted or top-dose-only effect, or another doubt; inactive = no such curve, though single readings can be large; an effect the other way counts as inactive or inconclusive.

CS(=O)(=O)c1ccc2nc(NC(=O)CCNC(=O)c3ccccc3Cl)sc2c1	none (no result: FLuc counter, SMN2 splice enh)
COc1ccc(C(C(=O)NC2CCCC2)N(C(=O)c2snc(C(N)=O)c2N)c2cccc(O)c2)cc1 (stereo not drawn)	ELG1 DNA repair 16µM (no result: SMN2 splice enh)
Cc1ccc(C2=N/C(=C\c3cccs3)C(=O)N2Nc2ccccc2)cc1	ELG1 DNA repair 15µM
CC(C)(CC(=O)OCC(=O)Nc1ccccc1F)CC1=NS(=O)(=O)c2ccccc2N1	ELG1 DNA repair 9.2µM (no result: SMN2 splice enh)
Cc1nc(SCC(N)=O)c([N+](=O)[O-])[nH]1	none
CCOC(=O)N1CCC(N2Cc3cccc(C(=O)Nc4ccc(OCC)cc4)c3C2=O)CC1	FLuc counter 12µM, ELG1 DNA repair inconclusive (no result: SMN2 splice enh)
Cc1cc(OCCCn2c(CCNC(=O)C3CCCCC3)nc3ccccc32)ccc1Cl	FLuc counter inconclusive (no result: ELG1 genotoxic, NPC1 prom act, Rab9 prom act, ELG1 DNA repair)
CCN(CC)S(=O)(=O)c1ccc(C(=O)N2CC(=O)Nc3ccc(F)cc3C2c2ccccc2)cc1 (stereo not drawn)	none (no result: ELG1 genotoxic, NPC1 prom act, Rab9 prom act, ELG1 DNA repair)
COCCNC(=O)c1noc2c1CCc1cc(OC)ccc1-2	ELG1 genotoxic inconclusive, NPC1 prom act 3.55µM, Rab9 prom act inconclusive, FLuc counter inconclusive, SMN2 splice enh 7.94µM, ELG1 DNA repair inconclusive
Cc1nnc(SCC(=O)Nc2cccc(S(=O)(=O)NC3=NCCCCC3)c2)n1Cc1ccccc1	none
COc1cccc(-c2nn(-c3ccccc3)cc2/C=C\C(=O)c2cccs2)c1	FLuc counter 7.6µM, ELG1 DNA repair inconclusive
COc1ccc(CCNc2nc(-c3ccc(O)cc3)cs2)cc1OC	FLuc counter 17µM, ELG1 DNA repair 23µM (no result: SMN2 splice enh)
CCOC(=O)Cc1csc(NC(=O)COc2ccc3ccccc3c2)n1	FLuc counter 13µM
C/C(=N\OCC(=O)Nc1ccc2c(c1)OCCO2)c1ccc2c(c1)OCCO2	FLuc counter 19µM (no result: SMN2 splice enh)
Cc1ccc(-n2ncc3c(Nc4cccc(C)c4C)ncnc32)cc1	FLuc counter 8.5µM (no result: ELG1 genotoxic, NPC1 prom act, Rab9 prom act, SMN2 splice enh, ELG1 DNA repair)
CCOC(=O)C1=C(C)N(c2ccc(OC)cc2)C(=O)/C1=C\c1cccs1	ELG1 DNA repair 20.6µM
COc1ccc(NS(=O)(=O)c2ccc(NC(=O)c3ccc(CN4CCOCC4)cc3)cc2)cc1	none (no result: SMN2 splice enh)
O=C(/C(=C(\[O-])c1ccccc1)[n+]1ccc2ccccc2c1)c1ccccc1	FLuc counter 24µM, ELG1 DNA repair inconclusive
CCOCC(=O)Nc1ccc2c(c1)OCCO2	ELG1 genotoxic inconclusive, NPC1 prom act inconclusive, Rab9 prom act 3.2µM, FLuc counter inconclusive, SMN2 splice enh inconclusive, ELG1 DNA repair inconclusive
CCOC(=O)CSc1nc2cc3c(cc2c(=O)n1CCCC(=O)NCCc1ccc(OC)c(OC)c1)OCO3	none (no result: ELG1 genotoxic, NPC1 prom act, Rab9 prom act, SMN2 splice enh, ELG1 DNA repair)
O=C(O)[C@@H]1[C@@H]2C[C@H]([C@@H](Br)[C@H]2N2C(=O)CCC2=O)[C@@H]1C(=O)O	none (no result: ELG1 genotoxic, NPC1 prom act, Rab9 prom act, FLuc counter, ELG1 DNA repair)
CCN(CC)S(=O)(=O)c1ccc(N2CCOCC2)c(NC(=O)Cc2ccccc2F)c1	ELG1 DNA repair 18µM
CC(C)(C)C(=O)OCc1cn(-c2ccc(Cl)cc2)nn1	ELG1 genotoxic inconclusive, NPC1 prom act inconclusive, FLuc counter 15.1µM, ELG1 DNA repair inconclusive
CCOc1ccc(NC(=O)CCn2c(=O)[nH]c3ccsc3c2=O)cc1	none
Fc1ccc(-c2cc3nc4c(c(N5CCOCC5)n3n2)CCCC4)cc1	FLuc counter 21.3µM
COc1cc(/C(O)=C(\C#N)c2nc3ccccc3[nH]2)cc(OC)c1OC	FLuc counter inconclusive (no result: SMN2 splice enh)
Cc1nc(CNC(=O)c2cc(COc3ccc(F)cc3Cl)on2)cs1	FLuc counter 26.9µM (no result: SMN2 splice enh)
Cc1ccc(N/C=C/c2onc(C)c2[N+](=O)[O-])cc1	ELG1 genotoxic 1.3µM, NPC1 prom act 2.51µM, Rab9 prom act 0.631µM, FLuc counter 0.601µM, ELG1 DNA repair inconclusive (no result: SMN2 splice enh)
COc1ccc(CCNC(=O)CC(Cc2ccc(C)cc2)C(=O)O)cc1OC (stereo not drawn)	none (no result: SMN2 splice enh)
Cc1cc(C)cc(OCC(=O)Nc2ccc3c(c2)OCCO3)c1	FLuc counter inconclusive
